Akt phos inh: inhibitors of Akt phosphorylation. Neuro2A IGF-stimulated pAkt S473 HTRF, 20 min; hits give low values. activity change, % for hits at 50 µM. hit rate 0.32% among 360,000. AID 651550; in the data active = activity change below about -80%; inconclusive = mostly about -51% to -80%; note: % is set by controls: 0 for no effect and ±100 for the full control effect
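Single-point screen (50 µM final compound) in Neuro2A cells stimulated 20 min with 6 nM IGF at 37 deg C. After lysis, Ser473-phosphorylated Akt read by HTRF (ex 330 nm, em 615/665 nm) as the 665/615 ratio.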
gsp antagonist: antagonists of gsp mutant (McCune-Albright syndrome); gsp-mutant cells, cAMP HTRF, 30 min; Potency, µM (top dose mostly 76.9 µM), inactives show at the top dose activity change, negative = inhibition, usual class: inhibitors; hit rate 0.4% among 340,000; calls by dose curve; cell line not stated here;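 note: intracellular cAMP measured with PDE inhibitor Ro 20-1724 present during compound exposure; potency is the fitted concentration of half-maximal effect; % is set by controls: 0 for no effect and ±100 for the full control effect; nearly all actives have a fitted effect of over 65% in size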
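HTRF cAMP measurement after 30 min RT detection following 30 min, 37C compound treatment alongside […] (added as 300 uM solution) in G418-selected cells seeded at 2000/well and grown 16–24 h.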
gsp agonist: activates gsp, the McCune-Albright syndrome mutation; gsp mutant cells, cAMP HTRF, 30 min; Potency, µM (highest dose often 76.9 µM), without a hit: at the top dose activation (cAMP increase), actives largely listed as activators; hit rate 0.13% among 340,000; active = well fitted activation curve with a large enough effect; inconclusive = small, poorly fitted or top-dose-only effect, or another doubt; inactive = no such curve, though single readings can be large or run the other way; cell line not stated here;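 note: phosphodiesterase inhibitor Ro 20-1724 added with compounds to block cAMP breakdown; potency is the fitted concentration of half-maximal effect; nearly all actives have a fitted effect of over 60% in size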
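Cells in DMEM/10% FBS with G418 were pretreated with compounds in DMSO plus […] (300 uM stock) for 30 min at 37C. cAMP was measured by HTRF (cAMP-d2 plus anti-cAMP antibody-K) after 30 min at room temperature.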
RXFP1 agonist: RXFP1 (human) receptor agonism. hit rate 0.3% among 370,000. Potency, µM (highest dose often 57.5 µM), inactives show at the highest dose activation, most hits filed as activators. HEK293T-RXFP1 cAMP TR-FRET, 30 min; response scale: percent of porcine relaxin response, buffer zero. AID 2676; active = well fitted activation curve with a large enough effect; inconclusive = small, poorly fitted or top-dose-only effect; note: potency is the fitted concentration of half-maximal effect; % is set by controls: 0 for no effect and ±100 for the full control effect; nearly all actives have a fitted effect of over 60% in size
Target sequence (Q9HBX9 whole entry, looked up): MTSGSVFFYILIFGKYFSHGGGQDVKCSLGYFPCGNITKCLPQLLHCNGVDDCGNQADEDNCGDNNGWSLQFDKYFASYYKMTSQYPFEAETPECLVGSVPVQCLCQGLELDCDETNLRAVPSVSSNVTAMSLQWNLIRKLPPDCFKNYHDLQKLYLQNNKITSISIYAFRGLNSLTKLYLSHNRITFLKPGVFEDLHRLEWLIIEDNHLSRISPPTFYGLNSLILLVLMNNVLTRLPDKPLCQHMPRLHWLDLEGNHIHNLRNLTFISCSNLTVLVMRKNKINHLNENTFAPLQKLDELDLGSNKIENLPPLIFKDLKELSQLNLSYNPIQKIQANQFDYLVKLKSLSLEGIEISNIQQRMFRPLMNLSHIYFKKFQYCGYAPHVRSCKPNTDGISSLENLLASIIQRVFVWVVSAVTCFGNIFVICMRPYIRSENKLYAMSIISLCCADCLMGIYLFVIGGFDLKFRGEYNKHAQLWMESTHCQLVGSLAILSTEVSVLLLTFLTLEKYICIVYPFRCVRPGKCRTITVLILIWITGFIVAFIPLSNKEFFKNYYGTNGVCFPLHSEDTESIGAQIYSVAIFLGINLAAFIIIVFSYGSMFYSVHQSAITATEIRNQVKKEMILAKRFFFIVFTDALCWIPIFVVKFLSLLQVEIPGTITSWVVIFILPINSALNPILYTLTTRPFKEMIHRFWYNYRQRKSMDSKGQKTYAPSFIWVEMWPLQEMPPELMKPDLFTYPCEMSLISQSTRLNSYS
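HEK293T cells stably expressing RXFP1 were pretreated with the PDE4 inhibitor Ro 20174, exposed to compounds for 30 min at 37C, lysed, and cAMP was read by TR-FRET. Data normalized to buffer (basal) and 29 nM porcine relaxin (100%).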
RXFP1 antag: RXFP1 (human) relaxin receptor antagonism. HEK293-RXFP1, relaxin-stimulated cAMP HTRF, 30 min; hits give low values. activity change, negative = inhibition, % at 57.5 µM. Q9HBX9. hit rate 0.59% among 350,000;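 active = activity change of -60% or lower, but not beyond a set lower limit; inconclusive = change between -60% and -40%, or beyond the set limit; inactive = change above -40%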; note: % is set by controls: 0 for no effect and ±100 for the full control effect
The depositor's hits bear a star; i = inactive; ? = inconclusive; . = not tested or not shown; + = active, no number; [ ] = another dose, or the depositor's remark. Most compounds without a hit are left out; they make up all but 1.2% or so of the library.

SMILES | Akt phos inh | gsp antagonist | gsp agonist | RXFP1 agonist | RXFP1 antag
CSc1nc(N)nc(SCC(=O)Nc2ccc(Cl)cc2)c1C#N | i | ? | 3.9% | -2.1% | -6.1
CCOC(=O)C1(Cc2cccc(OC)c2)CCN(C/C=C/c2ccccc2)CC1 | i | -9.7% | -11.7% | -2.0% | -12.2
COc1cccc(C2=Nn3c(nnc3-c3ccccc3O)SC2)c1 | i | 10.3% | ? | -0.1% | -8.2
CN(C)c1ccc(C(C(=O)NCC2CCCO2)N(C(=O)c2snc(C(N)=O)c2N)c2ccccc2)cc1 (configuration not stated) | i | 9.7% | ? | ? | 4.4
Cc1ccc(S(=O)(=O)N2CCOCC2)cc1NC(=O)COc1ccc(C(=O)c2ccccc2)cc1 | i | 25.1µM* | 7.94µM* | -3.0% | -21.0
O=C(CSc1ccc2nnc(-c3cccnc3)n2n1)Nc1ccccc1 | i | 9.0% | ? | 15.8µM* | 11.8
COc1ccc(Nc2cc(C)c3cc(NC(=O)c4cc(OC)cc(OC)c4)ccc3n2)cc1 | . | . | . | 2.2% | .
Cc1ccc2oc3nc(C)c(C(=O)Nc4cccc(C(F)(F)F)c4)cc3c(=O)c2c1 | -93.4%* | 7.8% | 0.9% | ? | -4.2
O=Cc1cn(-c2ccccc2)nc1-c1ccccc1 | i | -8.0% | 7.0% | 0.4% | 5.2
CCN(C(=O)CSc1nc(C)nc2sc(C)c(C)c12)C1CCS(=O)(=O)C1 (configuration not stated) | i | -12.9% | ? | 1.0% | -0.1
O=C(CSc1nnc(-c2ccncc2)n1Cc1ccccc1)NC1CCCc2ccccc21 (configuration not stated) | i | -4.9% | -7.4% | -1.8% | -6.9
CCNC(=S)N1CCN(c2nc(CC)nc3sc4c(c23)CCCC4)CC1 | i | 25.1µM* | -1.7%[15.4 µM] | 1.6% | -6.4
O=C(CN1C(=O)C2CCCCC2C1=O)Nc1ccccc1N1CCCC1 (configuration not stated) | i | -23.2% | 4.9%[15.4 µM] | -1.2% | -98.7*
Cc1cc(NCCCn2ccnc2)n2ncc(-c3ccccc3)c2n1 | -90.5%* | -3.4%[15.4 µM] | 5.8% | 1.6% | -1.5
Cc1ccc(N=Cc2cc(Cc3ccccc3Cl)cc([N+](=O)[O-])c2O)c(O)c1 | i | -28.6% | -102.2% | -4.7% | -96.1*
COc1ccc(N=Cc2cc(Cc3ccccc3Cl)cc([N+](=O)[O-])c2O)cc1OC | i | -3.4% | -26.0% | 0.6% | -10.3
FC(F)Sc1ccc(NC(=S)NC(c2ccccc2)c2ccccc2)cc1 | i | -9.3% | -19.5% | -0.4% | -6.0
COc1ccc(S(=O)(=O)Cc2ccc(C(=O)NC3CCCCCC3)o2)cc1 | i | -9.2% | 10.1% | 2.4% | -101.8*
CC1=CSC2=NC(=O)/C(=C/c3cccc(OC(=O)c4ccco4)c3)C(=N)N12 | i | 0.5% | 17.8% | -0.5% | -80.0*
CCCc1ccc2oc(C(=O)NCCc3nc(C(=O)OCC)cs3)c(C)c2c1 | i | ? | 18.1%[15.4 µM] | 0.2% | -78.6*
CCOC(=O)C(CC)n1cnc2c(oc3ccccc32)c1=O (configuration not stated) | -113.2%* | -8.6% | 0.0% | 4.5% | -6.7
CCOc1cc(/C=N/Nc2cccc(C(=O)O)c2)ccc1OC(=O)c1ccccc1 | i | -10.0% | 3.2% | 0.8% | -75.0*
Cc1cc(=O)oc2c3c(ccc12)OCN(Cc1ccccc1Cl)C3 | . | . | . | 10.1% | .
CC(=O)Nc1ccc(NC(=O)C(C)OC(=O)/C(C#N)=C/c2ccc(N(C)C)cc2)cc1 (configuration not stated) | i | -7.7% | ? | 11.3% | 6.9
Clc1cccc(CN2CCc3c([nH]c4ccccc34)C2)c1 | i | 2.8% | -315.2% | 2.3% | -63.8*
SMILES | Akt phos inh | gsp antagonist | gsp agonist | RXFP1 agonist | RXFP1 antag
COc1ccc(C)cc1NC(=O)CSc1nnc(-c2ccco2)n1N | i | 5.6% | 1.6% | 2.4% | -2.1
COc1cccc(-n2nc3c(-n4ncc(C#N)c4N)nnc(C)c3c2C)c1 | -123.1%* | 11.4% | ? | ? | -1.5
Cc1ccccc1CNC(=O)CN1CCSc2ccccc21 | . | . | . | 0.3% | .
CC(=O)n1cc([C@@H]2C=C(C(=O)N3CCN(Cc4ccc5c(c4)OCO5)CC3)O[C@H](OCCCCO)C2)c2ccccc21 | i | -22.6% | . | 3.9% | .
COc1ccc(CCNC(=O)CCc2c(C)c3cc4c(C)c(C)oc4cc3oc2=O)cc1OC | . | . | . | 18.9% | -9.3
CCCc1ccc2oc(C(=O)NCCc3cnn(C)c3)c(C)c2c1 | i | -14.0% | -4.3% | 2.8% | ?
COc1ccc(NC(=O)COC(=O)Cc2c(F)cccc2Cl)cc1 | i | 44.7µM* | ? | -0.4% | -11.3
CCc1ccc(NC(=O)CCC(=O)c2ccccc2)cc1 | i | 35.5µM* | -4.5% | -2.8% | 3.4
Cc1ccc(C(=O)Oc2ccc(C(O)CNC(C)(C)C)cc2OC(=O)c2ccc(C)cc2)cc1 (configuration not stated) | . | . | . | . | 18.3
Cc1ccn2c(=O)c(C(=O)NCCN3CCOCC3)c(O)nc2c1 | i | 13.0% | 48.8% | 1.4% | 17.9
O=C(CCNC(=O)N1CC(=O)Nc2ccccc21)Nc1cccc(Cl)c1 | i | -0.2% | 3.4% | 2.3% | -11.0
COc1cccc(NC(=O)CSC2=Nc3ccccc3N=C(c3ccc(F)cc3)C2)c1 | . | . | . | -1.3% | .
S=c1[nH]ccc2ccccc12 | i | 28.0% | 5.01µM* | . | 6.5
O=C(Nc1nc2ccc(F)cc2s1)c1nc(S(=O)(=O)Cc2ccccc2)ncc1Cl | . | . | . | 0.1% | .
COc1ccc(NC(=O)c2ccc3c(c2)NC(=O)CS3)cc1S(=O)(=O)Nc1ccc(Br)cc1 | i | -1.7% | -180.4% | -0.7% | -2.5
CCN(CC)CCCNC(=S)N1CCN(c2nc(-c3ccc(F)cc3)cs2)CC1 | i | 11.1% | 1.8%[15.4 µM] | 1.1% | -73.9*
COc1ccc(CC(=O)Nc2cccc(-c3nnc(-c4ccc(C)cc4)o3)c2)cc1OC | . | ? | 12.8% | 0.6% | -23.1
CC(NC(=O)c1cccc(S(=O)(=O)N2CCN(Cc3ccccc3)CC2)c1)c1ccccc1Cl (configuration not stated) | i | + | -71.9% | . | -12.4
COc1cc(OC)c(NC(=O)CCCn2nc(C)c3sc4ccccc4c3c2=O)cc1Cl | . | . | . | 11.0% | -18.2
O=C(Nc1ccc([N+](=O)[O-])cc1)Nc1ccc(OC(F)F)c(Cl)c1 | i | 39.8µM* | -26.5% | 1.3% | ?
CCc1nc2c(cnn2-c2ccc(Cl)cc2)c(=O)n1-c1ccc(OC)c(Cl)c1 | . | . | . | 7.1% | 8.7
Cc1nc(SCC(=O)NC2CC2)c2c(C)c(C)sc2n1 | i | -4.1% | 10.1%[15.4 µM] | 15.7% | -6.0
Nc1c(N(Cc2ccco2)C(=O)COc2ccccc2)c(=O)[nH]c(=O)n1Cc1ccccc1 | i | 0.4% | -35.8% | 0.2% | 3.4
COc1cccc(-c2nnc(SCC(=O)Nc3cc(C)ccc3OC)n2N)c1 | -118.9%* | -12.5% | -35.6% | 1.0% | 11.8
COc1ccc(OC)c(/C=C2\SC(=S)N(NS(=O)(=O)c3ccccc3)C2=O)c1 | i | 17.8µM* | ? | 0.9% | 0.1
